The values below come from article PMC11062922 (Nature Chemical Biology, 2023).

Like-named read-outs stand apart in the source and are kept apart here.

Design in all cases: species or system human, MV4-11 + K-562 + COLO205 + SK-N-BE2 + OVCAR-8
For one test, the system named is CSNK1E. The note with it: read-out: apparent Kd, n = 1.
Another test has as its system PRKX. Conditions: read-out: apparent Kd, compound concentrations: 100 nM and 1000 nM (sheet 'Samples'), n = 1.
Another test relates to BUB1. The note with it: read-out: apparent Kd, compound concentrations: 100 nM and 1000 nM (sheet 'Samples'), n = 1.
The test system of another test is CDK17. Conditions: read-out: apparent Kd, compound concentrations: 100 nM and 1000 nM (sheet 'Samples'), n = 1.
The test system of another test is HCK. The note with it: read-out: apparent Kd, compound concentrations: 100 nM and 1000 nM (sheet 'Samples'), n = 1.
The next test concerns MARK2. The note with it: read-out: apparent Kd, compound concentrations: 100 nM and 1000 nM (sheet 'Samples'), n = 1.
Another test concerns PRKAA2. The note with it: read-out: apparent Kd, compound concentrations: 100 nM and 1000 nM (sheet 'Samples'), n = 1.
The subject of another test is RIOK2. Conditions: read-out: apparent Kd, compound concentrations: 100 nM and 1000 nM (sheet 'Samples'), n = 1.
For another test, the system named is RPS6KA4. The note with it: read-out: apparent Kd, compound concentrations: 100 nM and 1000 nM (sheet 'Samples'), n = 1.
For another test, the system named is STK16. The note with it: read-out: apparent Kd, compound concentrations: 100 nM and 1000 nM (sheet 'Samples'), n = 1.
In a further test the test system is TNIK. Conditions: read-out: apparent Kd; compound concentrations: 100 nM and 1000 nM (sheet 'Samples'), CATDS: 6.3415403729181101E-3; n = 1.
A further test deals with YES1. Conditions: read-out: apparent Kd, compound concentrations: 100 nM and 1000 nM (sheet 'Samples'), n = 1.
A further test deals with ROCK2. The note with it: read-out: apparent Kd, compound concentrations: 100 nM and 1000 nM (sheet 'Samples'), n = 1.
The subject of the next test is ADCK1. The note with it: read-out: apparent Kd, compound concentrations: 100 nM and 1000 nM (sheet 'Samples'), n = 1.
For the next test, the system named is CSNK1A1. The note with it: read-out: apparent Kd; compound concentrations: 100 nM and 1000 nM (sheet 'Samples'), CATDS: 5.1324512690416697E-3; n = 1.
A further test relates to EPHA2. The note with it: read-out: apparent Kd, compound concentrations: 100 nM and 1000 nM (sheet 'Samples'), n = 1.
Another test concerns MAPK8. The note with it: read-out: apparent Kd; compound concentrations: 100 nM and 1000 nM (sheet 'Samples'), CATDS: 3.9571355950897801E-3; n = 1.
In another test the test system is PHKG2. The note with it: read-out: apparent Kd, compound concentrations: 100 nM and 1000 nM (sheet 'Samples'), n = 1.
A further test concerns SRC. The note with it: read-out: apparent Kd, compound concentrations: 100 nM and 1000 nM (sheet 'Samples'), n = 1.
In a further test the test system is STK3. Conditions: read-out: apparent Kd; compound concentrations: 100 nM and 1000 nM (sheet 'Samples'), CATDS: 4.2986396089691199E-3; n = 1.
Where [1] appears, read: compound concentrations:100 nM and 1000 nM (sheet 'Samples').

Consider `Cc1cccc(-c2nc(Nc3ccncc3)c3sccc3n2)n1` [GW869641X], for which the potency estimated from few doses in the test with CSNK1E (setting [1]) was 418 nM.

For `CCn1c(-c2nonc2N)nc2c(C#CC(C)(C)O)nc(CN3CCCC3)cc21` [GSK1000163A], the potency estimated from few doses in the test on PRKX (CATDS: 0.25481287922850399) was 759 nM.

`Fc1ccc(-c2c(-c3ccncc3)[nH]c3cccnc23)cc1` [RO1153853-000]: the potency estimated from few doses with BUB1 (CATDS: 4.9666048128405298E-2) was 1690 nM; with CSNK1E (compound concentrations: 100 nM and 1000 nM (sheet 'Samples'), CATDS: 9.9990073063758705E-2) it was 274 nM.

On to `COc1ccc(Nc2ncc(C#N)c(Nc3ccccc3C(N)=O)n2)cc1N1CCN(C)CC1.Cl` [GSK1558669A], for which the potency estimated from few doses in the test with BUB1 (CATDS: 6.2718506729186104E-3) is 1300 nM; with CDK17 (CATDS: 6.8555901877920197E-3) it was 789 nM; in the test on HCK (CATDS: 7.9271656911812094E-3) it was 417 nM; with MARK2 (CATDS: 8.7535455285316904E-3), 289 nM; with PRKAA2 (CATDS: 3.3781833346765697E-2), 15.3 nM; in the test with RIOK2 (CATDS: 6.5501119131463198E-3) it was 1000 nM. In addition, the potency estimated from few doses is 330 nM in the test with RPS6KA4 (CATDS: 8.4346807860121598E-3), 1570 nM with STK16 (CATDS: 6.09253969178725E-3), 1210 nM in the test with TNIK and 318 nM in the test on YES1 (CATDS: 8.5191429755921595E-3).

Consider `CCn1c(-c2nonc2N)nc2c(C#CCN)ncc(OCCCN)c21.O=C(O)C(F)(F)F` [GSK561866B], for which the potency estimated from few doses in the test on ROCK2 (CATDS: 8.7160231406383598E-2) was 858 nM.

As for `CN(c1ccc(NC(=O)N2CCN(CCCN3CCOCC3)CC2)cc1)c1ccnc(Nc2ccc(CS(C)(=O)=O)cc2)n1.Cl` [GW830899A], the potency estimated from few doses is 867 nM in the test on ADCK1 (CATDS: 2.5462418576412099E-2) and 1550 nM in the test on MARK2 (CATDS: 1.9891178500976402E-2).

As for `Cn1ncc2c(N)ncnc21` [SKF-18267], the potency estimated from few doses is 789 nM with ADCK1 (CATDS: 5.0791005267813499E-3); 1510 nM in the test on BUB1 (CATDS: 3.8134095637251098E-3); 762 nM with CDK17 (CATDS: 5.1710144175889199E-3); 773 nM in the test on CSNK1A1; 1130 nM in the test with CSNK1E (compound concentrations: 100 nM and 1000 nM (sheet 'Samples'), CATDS: 4.2831601683339304E-3); 555 nM with EPHA2 (CATDS: 6.1597951567788304E-3). The potency estimated from few doses is 997 nM in the test with HCK (CATDS: 4.5358126876330496E-3); 1370 nM with MAPK8; 1490 nM in the test with MARK2 (CATDS: 3.8405596428901902E-3); 1100 nM in the test with PHKG2 (CATDS: 4.3394023432843602E-3); 705 nM in the test on RIOK2 (CATDS: 5.3875103826164002E-3); 891 nM with ROCK2 (CATDS: 4.7820751865343299E-3). In addition, the potency estimated from few doses with RPS6KA4 (CATDS: 4.17505153349991E-3) is 1200 nM; in the test with SRC (CATDS: 7.2051481672215003E-3) it was 429 nM; in the test on STK16 (CATDS: 4.0331507933998702E-3) it was 1310 nM; with STK3 it was 1120 nM; in the test with YES1 (CATDS: 6.9300225951379104E-3), 456 nM.

As for `Cl.ON=C1CCc2cc(-c3nc(C4CCNCC4)[nH]c3-c3ccncc3)ccc21` [SB-614067-R], the potency estimated from few doses in the test with CSNK1E (setting [1]) is 1190 nM.

`Clc1cc(Cl)cc(Nc2ccnc(Nc3cc(Cl)cc(Cl)c3)n2)c1` [GSK175726A]: the potency estimated from few doses was 64 nM in the test with EPHA2 (CATDS: 3.0586231323348499E-2); 316 nM in the test on HCK (CATDS: 1.3478571983596799E-2); 1680 nM in the test on PHKG2 (CATDS: 8.5028793142563602E-3); 618 nM in the test on PRKAA2 (CATDS: 1.07442997812795E-2); 722 nM in the test on PRKX (CATDS: 1.0278626389666701E-2); 1720 nM with RPS6KA4 (CATDS: 8.4689848583526291E-3). Further, the results for the potency estimated from few doses in the test on SRC (CATDS: 2.4757216834404398E-2) and in the test on YES1 (CATDS: 2.3154900781863899E-2) were 90.3 nM and 101 nM, respectively.
